Assay [1] is described as follows: differential killing of epithelial or mesenchymal cells, primary screen, imaging, PC-3E GFP, TEM4-18 mCherry, co-culture (AID 1345086).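 For all read-outs here: cells exposed to compound for 72 h before imaging.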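 For red/green cell ratio (normalised): normalised mesenchymal count divided by normalised epithelial count so high means epithelial killing.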 Particulars: imaging cell counts, at 1 µM; for red/green cell ratio (normalised): actives lie on both sides.
Assay [2] concerns Aerobactin synthetase IucA (Klebsiella pneumoniae hvKP1). Description: Biochemical IucA enzyme inhibition primary screen of the Spectrum library (AID 1346200; call rule not given here;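 note: 100% = wells without compound and 0% = wells lacking enzyme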). To be noted: malachite green pyrophosphate, A620, at 8 µM, stronger effect = lower value.
Assay [3] is described as follows: sensitizers of A549 cells to miR-34 induction, primary screen, imaging, A549 dox-inducible miR-34, nuclei and caspase counts (AID 1347080;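 active = compounds whose cell count with miR-34 switched on is under 0.7 times the count with it off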). Particulars: A549 miR-34 inducible, Hoechst nuclei count, 48 h.
A short description of assay [4]: liver-stage malaria parasite growth inhibition, primary screen, cell-based, HepG2, luciferase luminescence, HepG2 viability (AID 624349; in the data active = parasite load remaining mostly below about 12%, no sharp cut-off; inactive = mostly above about 10%;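 note: 100% = mean of DMSO negative control wells on the same plate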). To be noted: P. berghei liver stage in HepG2, luciferase luminescence, concentration not given here; parasite load remaining: stronger effect = lower value; viability: measured here: HepG2 viability without parasites.
The mark [5] stands for this setting: counts scaled to control wells, 1 = unselective.
[6] abbreviates: measured here: epithelial PC-3E GFP cell survival.
[7] abbreviates: measured here: mesenchymal TEM4-18 mCherry cell survival.
Where [8] appears, read: measured here: relative caspase fold change +Dox/-Dox.
Setting [9] is: measured here: total cells with miR-34 induction, stronger effect = lower value.
Where [10] appears, read: measured here: total cells without miR-34 induction.

Molecules are shown by their SMILES. Where “and” joins values, the source holds several entries; their conditions need not be identical. Identical values can stand only once. Calls of active or inactive are those of the source.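 Rule for the calls, unless noted: active = compounds killing one labelled cell type while sparing the other, by normalised counts and ratio limits, not self-fluorescent; inactive = the rest.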

For the compound `N#Cc1c(Cl)nc(NC2CC2)c2ccccc12`, the red/green cell ratio (normalised) in assay [1] (setting [5]) is 0.69 (inactive). Besides, the normalised cell number in assay [1] (setting [6]) was 1.32; in assay [1] (setting [7]), 0.91.
With `Fc1ccc(N2CCNCC2)c(F)c1`, the red/green cell ratio (normalised) in assay [1] is 1.03 (inactive). The values for the normalised cell number in assay [1] (setting [6]) and in assay [1] (setting [7]) were 1.01 and 1.04, respectively.
In the case of `CC(=O)O[C@H]1C(=O)[C@@]2(C)C([C@H](OC(=O)c3ccccc3)[C@]3(O)C[C@H](O)C(C)=C1C3(C)C)[C@]1(OC(C)=O)CO[C@@H]1C[C@@H]2O` (stereo not given in full), the red/green cell ratio (normalised) in assay [1] is 0.91 (inactive). For the same compound, the normalised cell number was 0.99 in assay [1] (setting [6]) and 0.9 in assay [1] (setting [7]). The activity remaining in assay [2] was 96.8% (inactive).
Regarding `C[N+]12CC(C[C@H]1c1cccnc1)C2`, the red/green cell ratio (normalised) in assay [1] (setting [5]) is 1.02 (inactive). Also, the normalised cell number in assay [1] (setting [6]) was found to be 1.14; in assay [1] (setting [7]) it was 1.16.
With `C=Cc1cc(OC)c2c(c1)c(=O)oc1c2cc(OC)c2c(O)ccc([C@@H]3O[C@@H](C)[C@H](OC(C)=O)[C@H](N(C)C)[C@H]3O)c21`, the red/green cell ratio (normalised) in assay [1] (setting [5]) is 0.75 (inactive). Further, the figures for the normalised cell number in assay [1] (setting [6]) and in assay [1] (setting [7]) were 0.41 and 0.31, respectively.
Take `CN1CCc2cc3c(cc2[C@H]1C1OC(=O)c2c1ccc1c2OCO1)OCO3` (stereo not given in full): the red/green cell ratio (normalised) in assay [1] is 1.02 (inactive). In addition, the figures for the normalised cell number in assay [1] (setting [6]) and in assay [1] (setting [7]) were 0.99 and 1, respectively. For the same compound, in assay [2], the activity remaining was 121% (inactive).
As for `C[C@@H]1CC(Cl)CC[C@H]1C(=O)OC(C)(C)C` (stereo not given in full), the red/green cell ratio (normalised) in assay [1] was 1.02 (inactive). Besides, the normalised cell number amounted to 1.09 in assay [1] (setting [6]) and 1.12 in assay [1] (setting [7]). Further, in assay [2], the activity remaining is 119% (inactive).
`O=C1NCC[C@@H]1O`: the red/green cell ratio (normalised) in assay [1] (setting [5]) was 0.9 (inactive). The normalised cell number in assay [1] (setting [6]) stood at 1.14; in assay [1] (setting [7]), 1.03.
`C[C@@H]1[C@H](O)[C@@H](C)/C=C/C=C/CC/C=C/C=C/C=C/C=C/[C@H](OC2O[C@H](C)[C@@H](O)[C@H](N)[C@@H]2O)C[C@@H]2O[C@](O)(C[C@@H](O)[C@H](O)CC[C@@H](O)C[C@@H](O)C[C@@H](O)CC(=O)O[C@H]1C)C[C@H](O)[C@H]2C(=O)O` (stereo not given in full): the red/green cell ratio (normalised) in assay [1] (setting [5]) is 0.86 (inactive). Besides, the normalised cell number in assay [1] (setting [6]) is 1.27; in assay [1] (setting [7]), 1.09.
For the compound `CC(C)c1cc2c(c(O)c1O)[C@@]1(C(=O)O)CCCC(C)(C)C1CC2` (stereo not given in full), the red/green cell ratio (normalised) in assay [1] was 1.17 (inactive). In addition, the normalised cell number came to 0.87 in assay [1] (setting [6]) and 1.02 in assay [1] (setting [7]). Besides, in assay [2], the activity remaining is 114% (inactive).
As for `C[C@]12C=CC(=O)C=C1CCC1C2CC[C@]2(C)C(=O)CCC12` (stereo not given in full), the red/green cell ratio (normalised) in assay [1] was 1.05 (inactive). Besides, the figures for the normalised cell number in assay [1] (setting [6]) and in assay [1] (setting [7]) were 1.06 and 1.12, respectively.
Regarding `COc1cccc([C@]2(O)CCCC[C@H]2CN(C)C)c1`, in assay [1], the red/green cell ratio (normalised) was 1.34 (inactive). Also, the normalised cell number in assay [1] (setting [6]) came to 1.13; in assay [1] (setting [7]), 1.5. For the same compound, the activity remaining in assay [2] is 98.7% (inactive). Besides, the fold change in assay [3] (stronger effect = lower value) is 0.9 (inactive); in assay [3] (setting [8]) it was 6.33. The cell count in assay [3] (setting [9]) came to 11600; in assay [3] (setting [10]) it was 12900.
Regarding `CC(C)C[C@@H](CN)CC(=O)O`, the parasite load remaining in assay [4] is 133% (inactive) and 53% (inactive). Moreover, the viability in assay [4] is 88.1% and 116%. Further, the red/green cell ratio (normalised) in assay [1] was 1.06 (inactive). The normalised cell number in assay [1] (setting [6]) is 1.2; in assay [1] (setting [7]), 1.27. For the same compound, the activity remaining in assay [2] was 121% (inactive). Besides, the fold change in assay [3] (stronger effect = lower value) is 0.933 (inactive); in assay [3] (setting [8]), 3.45. Also, the cell count in assay [3] (setting [9]) is 12300; in assay [3] (setting [10]), 13200.

Broadly, the viability is a read-out of living cells in per cent, often relative to untreated cells.
